Results on 40 compounds are retold here after PubChem BioAssay (NCATS).

Inconclusive results are not listed. The source made the active and inactive calls. Calls follow the shape of the dose curve; as a rule, active = well fitted cell-killing curve with a large enough effect; inconclusive = small, poorly fitted or top-dose-only effect; inactive = flat fitted curve, though single readings scatter.
Potency is read from the fitted curve at half-maximal effect.

A short description of the test: Quantitative highthroughput screen to assess conditional lethalithy of NOMO1 cells grown in RPMI1640 with untreated serum (RPMI+s) (AID 1963876). Also: nearly all actives have a fitted effect of over 35% in size. The conditions noted are these: NOMO1 AML cells in RPMI+serum, CellTiter-Glo viability, 48 h; series mostly up to 45.8 µM; viability: at the top concentration. From the text:
Assay Provider: Jason Cantor Ph.D.
Department of Biochemistry
University of Wisconsin-Madison, Madison, WI, USA
Chemical screening studies have identified drug sensitivities across hundreds of cancer cell lines but most putative therapeutics fail to translate. Discovery and development of drug candidates in models that more accurately reflect nutrient levels in human blood is a major challenge. Here we performed high-throughput screens in conventional versus Human Plasma-Like Medium (HPLM) to identify compounds that were "missed" when screening using the artificial culture condition. Sets of conditional anticancer compounds spanned phases of clinical development and included non-oncology drugs were assessed. […] We also traced conditional phenotypes for several chemotherapeutics to availability of HPLM-specific metabolites and confirmed others for compounds whose reported targets are encoded by nonessential genes. Our findings establish generalizable strategies for exploiting conditional lethality in HPLM to reveal therapeutic candidates and mechanisms of action in cancer cells.
Described herein are the results of each viability screens against three cell lines: NOMO1 (an acute myeloid leukemia cell line); P12-Ichikawa (a T-cell acute lymphoblastic leukemia); and SEM (a B-cell ALL). Each assay was screened using 3 different cell culture media: homemade human plasma-Like medium with 10% dialyzed fetal bovine serum (HPLM+ds); RPMI1640 with 10% untreated FBS and 5mM glucose (RPMI+s); and RPMI1640 with 10% dialyzed fetal bovine serum and 5 mM glucose (RPMI+ds).
PROTOCOL TABLE (as described by Inglese J, Shamu CE and Guy RK. 2007)
SEQUENCE No. (e.g., 1, 2, 3, etc.); […] (e.g., Cells, Incubation, Reagent, etc.); VALUE and DESCRIPTION.
1; Cells; 5 uL; white, solid bottom 1536-well Greiner assay plate.
2; Compounds; 23 nL; Kalypsis pin tool (Wako USA) equipped with a 1536-well pin head to transfer to the assay plates.
3; Incubation; 48 hours; 37C incubation.
4; Reagent; 3 uL; CellTiter Glo (Promega).
5; Incubation; 5 min, room temperature
6; Detection; Luminescence, Viewlux PerkinElmer.
NOTES (numbers refer to Sequence numbers above)
1. Briefly, 5 ul of cell reagent was dispensed using a Multidrop Combi Dispenser. The NOMO1 and SEM cells were plated at 500 cells/well and the P12-Ichikawa line at 1000 cells/well.
2. After seeding the cells, 23 nL of MIPE 4.1 library compounds (in DMSO) were added to each plate using a Kalypsys 1536 Pintool dispenser. Bortezomib at final concentration of […] and DMSO were added to each plate as positive and negative controls respectively. For each screen, MIPE 4.1 compounds were added over an eleven-point concentration range […] in 3-fold dilutions.
3. Each plate was covered with a stainless steel gasketed lid to prevent evaporation and incubated for 48 hour at 37C, 95% relative humidity, and 5% CO2.
4-5. Three microliter CellTilter-GloTM luminescent substrate mix (Promega) reagent was added to the assay plate and incubated at room temperature for 5 min.
6. The luminescence signal was measured using a ViewLux (PerkinElmer) multiplate reader with a 2 second exposure time per plate. Data for each compound were normalized as percent viability such that measurements for DMSO and the empty well controls in each plate were defined as 100% and 0%, respectively.
(In ATP-based viability assays light output follows the ATP content of the culture.)
As for `CCn1cc(C(=O)O)c(=O)c2cc(F)c(N3CCNCC3)cc21`, the “viability” value was 90.8% (inactive).

`COC1=C2C[C@@H](C)C[C@H](OC)[C@@H](O)[C@@H](C)C=C(C)[C@H](OC(N)=O)[C@@H](OC)C=CC=C(C)C(=O)NC(=CC1=O)C2=O`: the Potency is 23.5 µM (active). Consider `CC(=O)O[C@]1(C(C)=O)CC[C@H]2[C@@H]3C=C(Cl)C4=CC(=O)[C@@H]5C[C@H]5[C@]4(C)[C@@H]3CC[C@@]21C`, for which the Potency is 0.59 µM (active).

As for `CC(C)[C@H](C(=O)Nc1ccc(C(=O)NO)cc1)c1ccccc1`, the Potency is 3.32 µM (active).

Turning to `OCC(O)C(O)C(O)CO` (stereo not given), the “viability” value is 99% (inactive). For `CCOCC(O)COc1ccc(NC(=O)CC[S+](C)C)cc1` (stereo not given), the “viability” value is 97% (inactive). The same measure, in the same setting: next, `CCCCCCCCCC(=O)N[C@@H](Cc1c[nH]c2ccccc12)C(=O)N[C@H](CC(N)=O)C(=O)N[C@@H](CC(=O)O)C(=O)N[C@@H]1C(=O)NCC(=O)N[C@@H](CCCN)C(=O)N[C@@H](CC(=O)O)C(=O)N[C@H](C)C(=O)N[C@@H](CC(=O)O)C(=O)NCC(=O)N[C@H](CO)C(=O)N[C@@H]([C@@H](C)CC(=O)O)C(=O)N[C@@H](CC(=O)c2ccccc2N)C(=O)O[C@@H]1C`: 96.9% (inactive); `Cc1cc2cc3c(C)cc(=O)oc3c(C)c2o1`: 94.1% (inactive); `CC(C)(C)C(=O)Oc1ccc(S(=O)(=O)Nc2ccccc2C(=O)NCC(=O)O)cc1`: 116% (inactive). With `Oc1c(Cl)cc(Cl)c2cccnc12`, the “viability” value is 69.5% (inactive).

On to `C[C@@]1(c2cc(-c3cncnc3)c(F)cc2F)CCSC(N)=N1`, for which the Potency is 1.66 µM (active). For the compound `Cc1cnc(CNC(=O)c2c(=O)c3ccc(N4CCCN(C)CC4)nc3n3c2sc2ccccc23)cn1`, the “viability” value is 93.5% [at 23.2 µM] (inactive).

For the compound `COc1cc(Cl)cn2c(-c3cccc(NC4CNC4)n3)cnc12`, the “viability” value is 95% (inactive).

Turning to `Fc1cc(-c2cccc3ncc(-c4cnn(C5CCNCC5)c4)nc23)cc(F)c1CN1CCOCC1`, the Potency was 8.33 µM (active). Consider `Cc1ccc(-c2cc(C(F)(F)F)nn2-c2ccc(S(N)(=O)=O)cc2)cc1`, for which the “viability” value was 96.7% (inactive). In the case of `O=C(O)COCCN1CCN(C(c2ccccc2)c2ccc(Cl)cc2)CC1` (stereo not given), the “viability” value was 103% (inactive). As for `CN1CCN(c2c(F)cc3c(=O)c(C(=O)O)cn(CCF)c3c2F)CC1`, the “viability” value was 98.5% (inactive). With `Cc1ccnc(NS(=O)(=O)c2ccc(NC(=O)Nc3ccc(S(=O)(=O)Nc4nccc(C)n4)cc3)cc2)n1`, the Potency is 0.296 µM (active). With `CS(=O)(=O)c1ccc(Oc2cc(F)cc(C#N)c2)c2c1[C@H](O)C(F)(F)C2`, the “viability” value is 102% (inactive). `CC[C@H](CO)Nc1nc(NCc2ccccc2)c2ncn(C(C)C)c2n1`: the “viability” value was 94.8% (inactive). Turning to `O=C(c1ccc(C(=O)N2CCC(N3CCCC3)CC2)c(Nc2ccccc2)c1)N1CCC(N2CCCC2)CC1`, the “viability” value was 124% (inactive). Take `CC1(C)O[C@H]2CC(=O)OC[C@]23[C@H]2CC[C@@]4(C)[C@H](c5ccoc5)OC(=O)[C@H]5O[C@]54[C@]2(C)C(=O)C[C@@H]13`: the “viability” value was 98.3% (inactive). In the case of `Cc1ccc(C(=O)Nc2ccc(S(=O)(=O)O)c3cc(S(=O)(=O)O)cc(S(=O)(=O)O)c23)cc1NC(=O)c1cccc(NC(=O)Nc2cccc(C(=O)Nc3cc(C(=O)Nc4ccc(S(=O)(=O)O)c5cc(S(=O)(=O)O)cc(S(=O)(=O)O)c45)ccc3C)c2)c1`, the “viability” value is 80.1% (inactive). Take `C#C[C@]1(O)CC[C@@H]2[C@@H]3CCc4cc(O)ccc4[C@H]3CC[C@@]21C`: the “viability” value was 99.5% (inactive). On to `Nc1ccn(C[C@@H](CO)OCP(=O)(O)O)c(=O)n1`, for which the “viability” value was 113% [at 23.2 µM] (inactive). With `CCCCCCCN(CC)CCCC(O)c1ccc(NS(C)(=O)=O)cc1` (stereo not given), the “viability” value is 105% (inactive). Turning to `O=C(CCCCCCNC(=O)c1cnc(N(c2ccccc2)c2ccccc2)nc1)NO`, the Potency was 18.7 µM (active). `COc1ccc2c(c1)c(CC(=O)OCC(=O)O)c(C)n2C(=O)c1ccc(Cl)cc1`: the “viability” value is 97.5% (inactive). Regarding `CC=CCC=CCCC(=O)[C@H]1O[C@@H]1C(N)=O`, the “viability” value was 84% (inactive). Take `CCn1c(-c2nonc2N)nc2cncc(CNC3CCNCC3)c21`: the Potency was 9.35 µM (active). On the same count and under the same terms, the value for `CCc1c2c(nc3ccc(OC(=O)N4CCC(N5CCCCC5)CC4)cc13)-c1cc3c(c(=O)n1C2)COC(=O)[C@]3(O)CC` was 2.96 µM (active).

Turning to `OC[C@@H](O)[C@@H](O)[C@H](O)[C@@H](O)CO`, the “viability” value was 105% (inactive).

Turning to `OCCCNc1cc(-c2ccnc(Nc3cccc(Cl)c3)n2)ccn1`, the Potency was 0.187 µM (active). On to `CCN1CCN(C(=O)N[C@H](C(=O)N[C@@H]2C(=O)N3C(C(=O)O)=C(CSc4nnnn4C)CS[C@@H]23)c2ccc(O)cc2)C(=O)C1=O`, for which the “viability” value was 110% [at 15.3 µM] (inactive).

Regarding `O=C(NC(Cc1cc(=O)[nH]c2ccccc12)C(=O)O)c1ccc(Cl)cc1` (stereo not given), the “viability” value is 102% (inactive). As for `CCC(C)N(C)C(=O)c1cc2ccccc2c(-c2ccccc2Cl)n1` (stereo not given), the “viability” value was 102% (inactive). As to `O=c1[nH]c(=O)n([C@H]2C[C@@H](O)[C@@H](CO)O2)cc1C=CBr`, the “viability” value was 96.4% (inactive). As to `CC(C(=O)O)c1cccc(C(=O)c2ccccc2)c1` (stereo not given), the “viability” value was 92.1% (inactive). `Cc1nc(C(=O)NCC(=O)O)c(O)c2ccc(Oc3ccccc3)cc12`: the “viability” value was 107% (inactive). Regarding `CC(C)(C)Cn1c(N)nc2ccc(-c3[nH]c(C(C)(C)C)nc3-c3ccc(F)cc3)nc21`, the “viability” value is 95.3% (inactive).

For orientation: viability means a read-out of living cells in per cent, often relative to untreated cells.
